Values joined by “and” are separate entries in the source; they are usually repeats but may differ in a detail not shown here. Equal values may be shown once. Results filed as inconclusive are left out. Active and inactive are the calls of the source. Calls come from the whole dose curve; as a rule, active = well fitted inhibition curve with a large enough effect in the repeat runs; inconclusive = weak or mixed curves; inactive = no such curve, though single readings can be large or run the other way.
Potency is the fitted concentration of half-maximal effect.

For this experiment, the target named is Cytochrome P450 2C9 (Homo sapiens) (UniProt P11712). In words: Cytochrome P450 Family 2 Subfamily C Member 9 (CYP2C9) small molecule antagonists: luciferase reporter qHTS assay (AID 1671198). Note: nearly all actives have a fitted effect of over 50% in size. Conditions: P450-Glo CYP2C9 enzyme assay, luciferin luminescence; series mostly up to 53 µM. The source says: U.S. Tox21 Program National Center for Advancing Translational Sciences [NCATS] U.S. Environmental Protection Agency [EPA] National Institutes of Environmental Health Sciences [NIEHS] National Toxicology Program [NTP] U.S. Food and Drug Administration [FDA] Tox21 Assay Overview: Cytochrome P450 (CYP) enzymes are membrane-bound hemeproteins that play a key role in metabolism of drugs and xenobiotics. Evaluation of the effect of chemicals on CYP isozymes is useful to minimize the adverse drug reactions and toxicities in drug development process. Tox21 chemicals were tested for their effect on CYP enzyme activities by using P450-Glo (TM) screening systems (Promega Corporation, Madison, WI). These systems provide a luminescent method containing proluciferin substrates and are converted to luciferin products by CYP isozymes. The luciferin products formed are detected with a luciferin detection reagent, and the amount of light produced is proportional to CYP activity. P450-Glo (TM) CYP2C9 screening system (Catalog. No. V9790) was used to detect the compounds that interfere in CYP2C9 activity.
Sequence of Cytochrome P450 2C9 (Homo sapiens) (P11712 whole entry, looked up): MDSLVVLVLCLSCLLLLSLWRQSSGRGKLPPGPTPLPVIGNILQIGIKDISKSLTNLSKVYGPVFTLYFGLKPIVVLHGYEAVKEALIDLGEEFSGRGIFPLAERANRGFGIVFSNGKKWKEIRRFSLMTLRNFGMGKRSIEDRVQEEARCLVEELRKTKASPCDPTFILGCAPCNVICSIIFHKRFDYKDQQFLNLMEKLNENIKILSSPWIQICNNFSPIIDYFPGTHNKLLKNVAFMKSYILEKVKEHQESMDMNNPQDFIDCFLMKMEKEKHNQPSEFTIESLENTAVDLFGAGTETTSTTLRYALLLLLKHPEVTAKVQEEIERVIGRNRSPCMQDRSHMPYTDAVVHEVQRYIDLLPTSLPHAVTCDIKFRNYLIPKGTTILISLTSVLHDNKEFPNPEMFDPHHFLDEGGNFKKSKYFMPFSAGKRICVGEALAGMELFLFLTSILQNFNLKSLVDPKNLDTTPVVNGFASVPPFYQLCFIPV
Tox21 Assay Protocol Summary: Two ul of enzyme-substrate mix was dispensed into medium binding white/solid 1536-well plates (Greiner Bio-One North America Inc., Monroe, NC) using a BioRaptr Flying Reagent Dispenser (FRD, Beckman Coulter, Brea, CA). […] The assay plates were incubated at room temperature for 10 min. Then 2 ul of NADPH regeneration solution was added to each well of the assay plates using an FRD and incubated at 37C for 1 h. The reaction was stopped by adding 4 ul of detection reagent using an FRD and after 20 min incubation at room temperature the luminescence signal was measured using a ViewLux plate reader (Perkin Elmer, Shelton, CT). Data were expressed as relative luminescence units.
Background: A reporter such as luciferase makes a cellular process visible.
For the molecule `O=CC=C(c1ccccc1)c1ccccc1`, the Potency is 20.2 µM (active). As for `Cc1cc(=O)oc2cc(N(C)C)ccc12`, the Potency was 44.8 µM (active). Under `Cc1oc(-c2ccccc2)nc1CCC(=O)c1ccc(CC2SC(=O)NC2=O)cc1` (stereo not given) stands 7.76 µM (active); under `CC(C)C(C)(C)C(C)(C)C(C)(C)S`, 46.1 µM (active); under `CCCCCCCC/C=C\CCCCCCCCOCCO`, 29.2 µM (active). For `O=C(NOCC1CC1)c1ccc(F)c(F)c1Nc1ccc(I)cc1Cl`, the Potency is 0.55 µM (active).

On to `CCCN(CCC)C(=O)C(CCC(=O)OCCCN1CCN(CCOC(=O)Cc2c(C)n(C(=O)c3ccc(Cl)cc3)c3ccc(OC)cc23)CC1)NC(=O)c1ccccc1` (stereo not given), for which the Potency was 4.9 µM (active). Under `C=C(C)C(=O)OCC[N+](C)(C)C` stands “inactive”. With `CN(C)c1ccc(SC#N)cc1`, the Potency is 17.8 µM (active).

As to `C[C@]12CCC(=O)C=C1CC[C@@H]1[C@@H]2[C@@H](O)C[C@@]2(C)[C@H]1CC[C@]2(O)C(=O)COC(=O)CCC(=O)O`, the Potency result is “inactive”.

Regarding `CCOc1ccc2nc3cc(N)ccc3c(N)c2c1`, the Potency entry was “inactive”. Regarding `O=c1cccccc1O`, the Potency entry is “inactive”. As for `CCN(C(=O)N(CC)c1ccccc1)c1ccccc1`, the Potency was 7.1 µM (active).

As for `COC(=O)c1cc(Cl)ccc1OC`, the Potency entry was “inactive”. As for `O=[N+]([O-])c1ccccc1Nc1ccccc1`, the Potency is 39.7 µM (active). Next, `CCCCCCCCOC(=O)c1ccc(O)cc1`: 31.6 µM (active) and 35.6 µM (active). Take `O=C1c2c(O)ccc(Nc3ccc(CCO)cc3)c2C(=O)c2c([N+](=O)[O-])ccc(O)c21`: the Potency is 10 µM (active).

For `CN(C/C=C/C#CC(C)(C)C)Cc1cccc2ccccc12`, the Potency is 15.5 µM (active). As for `Cc1cccc(CN2CCN(C(c3ccccc3)c3ccc(Cl)cc3)CC2)c1` (stereo not given), the Potency was 13.8 µM (active). As to `COc1ccc(C(=O)/C(Br)=C\C(=O)O)cc1`, the Potency was 25.2 µM (active). Next, `Cc1cccc(S(=O)(=O)O)c1C`: “inactive”; `Oc1ccc2c(c1)-c1ccccc1C2`: 39.9 µM (active).

Take `CC1=C(C(=O)OC(C)C)C(c2cccc([N+](=O)[O-])c2)C(C(=O)OC2CN(C(c3ccccc3)c3ccccc3)C2)=C(N)N1` (stereo not given): the Potency is 1.38 µM (active). `CCCCCCCCCCCCCC[P+](CCCC)(CCCC)CCCC` (tested in a mixture with another compound): the Potency is 11.3 µM (active). Regarding `Nc1cc(C(F)(F)F)ccc1S`, the Potency was 2.19 µM (active). For `CC(C)(C)C(=O)OCOC(=O)[C@@H]1N2C(=O)[C@@H](NC(=O)[C@H](N)c3ccccc3)[C@H]2SC1(C)C`, the Potency was 24.5 µM (active). Under `CCOC(=O)O[C@]1(C(=O)OCCl)CC[C@H]2[C@@H]3CCC4=CC(=O)C=C[C@]4(C)[C@H]3[C@@H](O)C[C@@]21C` stands “inactive”. `NNc1nc(-c2ccc(N)cc2)cs1`: the Potency was 31.7 µM (active). Take `Nc1c2ccccc2nc2ccccc12`: the Potency result is “inactive”.

`Nc1ccc2cc(S(=O)(=O)O)cc(O)c2c1N=Nc1ccccc1C(F)(F)F`: the Potency was 63.3 µM (active).

Turning to `COc1ccc(-c2ccc3cc(C(=O)O)ccc3c2)cc1C12CC3CC(CC(C3)C1)C2`, the Potency entry was “inactive”. Next, `CC(C)CCCCCCCCCCCCCCC(=O)O`: “inactive”; `O=C1C=CC(=O)N1c1ccc(Cc2ccc(N3C(=O)C=CC3=O)cc2)cc1`: 5.64 µM (active). As for `N/C(=N\N=C\c1ccc(Cl)cc1)N/N=C/c1ccc(Cl)cc1`, the Potency is 13.8 µM (active). Under `CC1=NC(C)OC1C` (stereo not given) stands “inactive”; under `CCCCCCOC(=O)c1ccc(O)cc1`, 35.6 µM (active) and 39.9 µM (active); under `CC[C@H]1O[C@]2(CC[C@@H]1C)C[C@@H]1C[C@@H](C/C=C(\C)C[C@@H](C)/C=C/C=C3\CO[C@@H]4[C@H](O)C(C)=C[C@@H](C(=O)O1)[C@]34O)O2`, 12.5 µM (active). Consider `O=c1c(-c2ccccc2)c1-c1ccccc1`, for which the Potency was 17.4 µM (active). Next, `C=CC(=O)OCC(CO)(COC(=O)C=C)COC(=O)C=C`: 11.3 µM (active) and 11.2 µM (active); `COc1cccc2c1C(=O)c1c(O)c3c(c(O)c1C2=O)C[C@@](O)(C(=O)CO)C[C@@H]3O[C@H]1C[C@H](N)[C@H](O[C@@H]2CCCCO2)[C@H](C)O1`: 15.5 µM (active).

These data come from PubChem BioAssay (Tox21).
